Consider 34 compounds from PubChem BioAssay (NCI).

Values joined by “and” are separate entries in the source; they are usually repeats but may differ in a detail not shown here. Equal values may be shown once. This is part of a sample that, as a whole, favours compounds with a hit. Of some 83,000 tested, about 20% had one in any assay.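 The test compound was applied at a single concentration to cells in 96-well plates for 48 hours, and percent growth was recorded.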 Active and inactive are the calls of the source. The calls were made as follows: active = growth percent below 10; inactive = the rest.

The assay concerns HL-60(TB) leukemia. Description: NCI-60 one-dose screen, 48 h (100 = growth as untreated, 0 = no growth, -100 = all killed). The conditions noted are these: 10 µM unless noted.
For `COc1ccc(Cc2nn(CC(=O)N/N=C/c3ccc([N+](=O)[O-])cc3)c(=O)c3c(C)noc23)cc1`, the growth was 109% (inactive).

With `NS(=O)(=O)c1ccc(NNC(=O)CCC(=O)c2ccccc2)cc1`, the growth was 75.3% (inactive).

As for `CSc1ccccc1NC(=O)c1ccc2nnn(/C(C#N)=C/c3ccccn3)c2c1`, the growth is -31.5% (active).

For the compound `Nc1nnc(-c2cncc(Br)c2)c(-c2c[nH]c3ccc(Cl)cc23)n1`, the growth is 64.3% (inactive).

For the compound `C/C(=C\CC/C=C(\C)CC/C=C(\C)CC[C@@H](O)C(C)(C)O)CC/C=C(\C)CC[C@@H](O)C(C)(C)O`, the growth was -49.3% (active).

As for `CC1(c2ccccc2)NC(=O)N(CC(=O)Nc2ccc(C(=O)/C=C/c3ccc(Br)cc3)cc2)C1=O` (centres undefined), the growth is 20.8% (inactive).

As to `COc1cc(-c2nc3cc(Cl)c(Cl)cc3[nH]2)ccc1OCc1nnc(-c2ccc(Br)cc2)o1`, the growth was -62% (active).

On to `COc1ccc(OC)c(/C=N/NC(=O)c2ccc3nc(-c4ccc(Cl)cc4)[nH]c3c2)c1`, for which the growth is 87.1% (inactive).

`COc1ccc2nc(Cl)c(-c3cc(-c4ccccc4)nc(N)n3)cc2c1`: the growth was -37.5% (active).

For the compound `COc1cccc2nc(Nc3ccc(F)c(NC(=O)c4ccc(CN5CCN(C)CC5)c(C(F)(F)F)c4)c3)ccc12`, the growth was -73.1% (active).

In the case of `CC(=O)Nc1cccc(-n2c(COc3ccc(I)cc3)nc3ccccc32)c1`, the growth was 116% (inactive) and 92.8% (inactive).

Take `COc1ccc2nc(Nc3cccc(NC(=O)c4ccc(CN5CCN(C)CC5)c(C(F)(F)F)c4)c3)ccc2c1`: the growth is -47.8% (active).

`O=c1[nH]c2ccccc2cc1CSc1nccc(-c2ccc3ccccc3c2)n1`: the growth was 50.7% (inactive).

As for `COc1ccc(N(C)c2cc(C#N)nc3ccccc23)cc1/C=C/C(=O)NO`, the growth is -28.7% (active).

`CCCS(=O)(=O)N1CCCC(C(=O)Nc2nc3ccc(NC(=O)c4ccc(F)c(OC)c4F)cc3s2)C1` (centres undefined): the growth was 27.3% (inactive).

Take `COc1ccc(/C=C2\C(=N)N=C(SCc3nc4ccccc4[nH]3)NC2=O)cc1`: the growth is 103% (inactive).

Turning to `Clc1cccc(N/N=C/c2c[nH]c3ccc(Br)cc23)n1`, the growth is 5.14% (active).

As to `CCCCCCCCc1ccc(C(=O)Nc2ccc(C)cc2C(=O)O)cc1C`, the growth was 102% (inactive).

`COc1ccc(C=CC(=O)c2ccc(-n3c(C)nc4c(cnn4-c4ccccc4)c3=O)cc2)cc1`: the growth is 44.7% (inactive).

On to `CCCSc1nnc(-c2sc3nc4ccccc4n3c2C)o1`, for which the growth was 94% (inactive).

On to `Cc1ccc([C@H]2C(C(=O)c3ccc(Cl)cc3)C3(N[C@@H]2c2ccccc2)C(=O)Nc2ccc(Br)cc23)cc1` (some centres undefined), for which the growth was 35.1% (inactive).

`O=C(Nc1ccc(Cl)c(C(F)(F)F)c1)N1CCN(c2cc(-c3cn(-c4ccccc4)nc3-c3cccc(O)c3)ccn2)CC1`: the growth is -34.3% (active).

With `COC[C@@H](CC(C)C)N=C1NC(=O)/C(=C/c2ccc3ncsc3c2)N1`, the growth is 1.21% (active).

Turning to `O=C1/C(=C/c2cnc(-c3ccccc3)s2)SC(=S)N1Cc1ccc2c(c1)OCO2`, the growth is 69% (inactive).

`COc1cc2c(c(OC)c1OC)C(=O)CC(c1cccc(NC(=O)c3cc(NC(=O)[C@H](CO)NC(=O)OC(C)(C)C)ccc3Cl)c1)O2` (some centres undefined): the growth is 36.6% (inactive).

As to `COc1ccc(N=Nc2c(N)nn3c(-c4ccc(F)cc4)ccnc23)cc1`, the growth is 95.3% (inactive).

Take `CC[C@]12C=CCN3CC[C@@]4(c5ccc(OC)cc5N(C)[C@H]4[C@@](O)(C(=O)OC)[C@@H]1OC(=O)CCCC[P+](c1ccc(F)cc1)(c1ccc(F)cc1)c1ccc(F)cc1)[C@@H]32`: the growth was -32.2% (active).

With `O=C(NO)c1ccc(CNC(=O)[C@H]2Cc3c([nH]c4ccccc34)[C@H](c3ccc(Cl)cc3)N2)cc1`, the growth was 4.62% (active).

Consider `CN(C)c1nc(NCCNS(=O)(=O)c2ccc(C(=O)/C=C/c3ccc(Cl)cc3)cc2)nc(N2CCOCC2)n1`, for which the growth is 16.8% (inactive).

For `O=C(Cn1c(-c2ccccc2)nc2ccccc21)N=Nc1c(O)[nH]c2ccc(Br)cc12`, the growth is 42.4% (inactive).

Turning to `COc1ccc2[nH]cc(-c3nnc(N)nc3-c3c[nH]c4ncc(Br)cc34)c2c1`, the growth is 103% (inactive).

Consider `NS(=O)(=O)c1ccc(NC(=O)CSc2ccc(-c3ccc(Cl)cc3)nn2)c(Br)c1`, for which the growth is 98% (inactive).

Turning to `CN(C)c1ccc(/C=C/c2nc3ccccc3c(=O)n2CC(=O)Nc2ccc(Cl)cc2)cc1`, the growth was 95% (inactive).

In the case of `O=C(c1ccc(O)cc1)C1[C@H](c2ccccc2Br)[C@@H](c2ccccc2)NC12C(=O)Nc1ccc(Br)cc12` (some centres undefined), the growth is 33.6% (inactive).
